The full ranking holds about 25,000 sequences; the median of “ln(normalized median fluorescence intensity)” is about 7.1, and the highest 2% start at about 10. This is one part of a sample in which the highest values are shown more often than they occur.
Each sequence was assayed on PfSIP2 AP2 domain 1 (GST-tagged) (assay: gcPBM binding intensity (ln(normalized median fluorescence intensity)); higher = stronger DNA binding).
How it was run: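 Binding intensity values are the highest Masliner-normalised natural-log median intensity among replicate spots of either probe orientation. The binding step lasted 1 h in 1× PBS with 1% milk, 0.2 mg/ml BSA, 0.5% salmon testes DNA and 0.03% Triton X-100, using GST-tagged P. falciparum DNA-binding domains expressed in E. coli on an Agilent 4 × 180k array of primer-extended double-stranded 36-bp intergenic genomic probes plus negative controls. Alexa488 anti-GST antibody and a 488 nm scan detected bound protein.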
“TATATATATATAATATGTACATATAATCAACATTTT [XGTACX_site3915]” was tested, and the “gcPBM binding intensity (ln)” value was 8.68. In the case of “TTTTATTTATCTAATTGTACTCATTCTTTTTTGATG [XGTACX_site2876]”, the “gcPBM binding intensity (ln)” value is reported as 6.88. For “TATTTTTTATATTTATTTATTTAAAGGAGCTTTTCT [GTGCAC_negctrl_site293]”, the “gcPBM binding intensity (ln)” value was 6.67. “AAGATTAGGTTAATTAGTACTTATTATATTGTAATG [XGTACX_site3653]” was tested, and the “gcPBM binding intensity (ln)” value was 6.85. “ATCTTATATCGTAGAGATTTTTTTTTTTTTTCATTT [XGTACX_negctrl_site140]” was tested, and the “gcPBM binding intensity (ln)” value was 6.7. “AACTCATAGGAGTGTGCACACAAAAAATTAAAAAAA [CACACA_site8996]” was tested, and the “gcPBM binding intensity (ln)” value was 9.24. In the case of “GCACCCTGTATGAATGCACACATTCATAGAATTGCT [CACACA_site5475]”, the “gcPBM binding intensity (ln)” value is reported as 8.46. For “AATATTTTTTTTTAAACATGCATATTTGCATTACCC [TGCATGCA_site437]”, the “gcPBM binding intensity (ln)” value was 6.99. In the case of “CATAATTTAAAAAAGGTGCAAAATGGATAATATATA [GTGCAC_site9657]”, the “gcPBM binding intensity (ln)” value is reported as 11. For ACATATAATAAAATAGTGCATTGTTAGTTTTATATA, the “gcPBM binding intensity (ln)” value was 9.85. With “AAAAATAAGATATATACACACATATAAATATAAATA [CACACA_site7396]” the “gcPBM binding intensity (ln)” value was 6.82. For “CAAATATGTCTTATTCGTACACATATATATATATAT [XGTACX_site8817]”, the “gcPBM binding intensity (ln)” value was 9.64. AAATAATATTGAAAAGTGCATATTTTTGTTGATATA was tested, and the “gcPBM binding intensity (ln)” value was 8.42. “GAATTTATGAACTGTGCATGTAAAAAAAACAACAAA [TGCATGCA_site449]” was tested, and the “gcPBM binding intensity (ln)” value was 8.15. With “TATATATAATATAGTGCATGTAAAAAATAAACCATG [TGCATGCA_site932]” the “gcPBM binding intensity (ln)” value was 9.18. With “AAAAAATAAGATTGTACACACATAAATTCTTTGTCA [CACACA_site2089]” the “gcPBM binding intensity (ln)” value was 6.85. For “TATGTATTAATGAGAACATGCAAAATAATAAACAAT [TGCATGCA_site362]”, the “gcPBM binding intensity (ln)” value was 7.24. In the case of “AAAATTAATATCTTGGTGCATTTTTTAATATTATTA [GTGCAC_site9638]”, the “gcPBM binding intensity (ln)” value is reported as 10. “TGATTCTGTCATGGTGCACACCAGAACCATTATAAA [CACACA_site1965]” was tested, and the “gcPBM binding intensity (ln)” value was 11.9. With “TTGCATATTTCTAATTGTACATTATTTTATTTTATA [XGTACX_site8451]” the “gcPBM binding intensity (ln)” value was 6.96. For “AAATATAAAGTGCACACACACAAAAAAAGAAAAAAA [CACACA_site6452]”, the “gcPBM binding intensity (ln)” value was 11.2. In the case of “TATGAATTTATCTACAACATTTGAAATAAATTAAAA [CACACA_negctrl_site79]”, the “gcPBM binding intensity (ln)” value is reported as 6.72. In the case of “CACCTCAATATTCACATACACACAATATCATCGAAG [CACACA_site1675]”, the “gcPBM binding intensity (ln)” value is reported as 7.33. “ACAAATTGTTAAAGGTGTACAATACATATATAAGAA [XGTACX_site4906]” was tested, and the “gcPBM binding intensity (ln)” value was 7.38. With “AAAAAAAAATACATATGTACTTATGTATAATGTTGT [XGTACX_site8104]” the “gcPBM binding intensity (ln)” value was 7.14. In the case of “TTGTTCATATTTTTTATTGTGTTAATATTTATAAAA [GTGCAC_negctrl_site423]”, the “gcPBM binding intensity (ln)” value is reported as 7.28. For “TATAAACGCACCTACACACACAACGTAAATGCATTG [CACACA_site7120]”, the “gcPBM binding intensity (ln)” value was 10.6. For “AAAAAAATTAATAATGTGCACTTTTTAGTATTTTTA [GTGCAC_site9744]”, the “gcPBM binding intensity (ln)” value was 10.3. In the case of “ATCTATCATATTTATGCACACAAAAATAATTAATTC [CACACA_site8837]”, the “gcPBM binding intensity (ln)” value is reported as 7.35. In the case of “AGAATATCAAAATAAAGTACATTTATTATATATATG [XGTACX_site7100]”, the “gcPBM binding intensity (ln)” value is reported as 7.15. “TATAATTTATTAAGGGGTACATATATTTCATGATAA [XGTACX_site5141]” was tested, and the “gcPBM binding intensity (ln)” value was 7.19. For “TATTTATTATTATGTACACACTATATTAAAACATAA [CACACA_site4549]”, the “gcPBM binding intensity (ln)” value was 7.08. In the case of “CCTATATAATATATTTGTACTTAATAATTAAAGTGT [XGTACX_site5151]”, the “gcPBM binding intensity (ln)” value is reported as 7.16. “TATAAATATACAAAGGTGCATAAAAAGTTATGTTTT [GTGCAC_site9832]” was tested, and the “gcPBM binding intensity (ln)” value was 10.4. With “TAGTTGCACATGTATACACACAAAAAATATTTTATG [CACACA_site475]” the “gcPBM binding intensity (ln)” value was 7.68. With “TTTGAGTGCACATACACACAGACATACATTTAAATA [CACACA_site3403]” the “gcPBM binding intensity (ln)” value was 11.9. For “TACGTTATGTTGAATAGTACAATTTGGTGAACAGGT [XGTACX_site1729]”, the “gcPBM binding intensity (ln)” value was 7.51. “AATATATTTTTTTTTTGTACATATTGTAAAATAATA [XGTACX_site6805]” was tested, and the “gcPBM binding intensity (ln)” value was 6.99. “TTTTTTACTTTTGAGACATTTCATATTTTTATTCAC [GTGCAC_negctrl_site730]” was tested, and the “gcPBM binding intensity (ln)” value was 6.91. With “ATATATATATATAATAAACACACAAATAGATATAAC [CACACA_site9234]” the “gcPBM binding intensity (ln)” value was 9.02. For “GTGTGAAACATAAACACACACAAAAAGAAAAAATAG [CACACA_site1227]”, the “gcPBM binding intensity (ln)” value was 6.91. For “TTTTGTTTTTTCAATGTGCACTTAGGATGTTTTTAT [GTGCAC_site9565]”, the “gcPBM binding intensity (ln)” value was 10.6. With “TATATAATACGAATTTGTACATATTAAATAAATTAT [XGTACX_site93]” the “gcPBM binding intensity (ln)” value was 6.84. For “TGGCACTAAAAAAATAAACACACAGATTTATATAAT [CACACA_site8386]”, the “gcPBM binding intensity (ln)” value was 6.8. In the case of “ATTTTTTTTTTTTTTATTCCCCTTTCGAAAAAAACC [CACACA_negctrl_site1139]”, the “gcPBM binding intensity (ln)” value is reported as 7.18. For “TATACATATATTATATGTACATATATATATAATATA [XGTACX_site2942]”, the “gcPBM binding intensity (ln)” value was 7.26. In the case of “TTTTTCTTTTTTTTTTTAATAATATATAACAAATTT [CACACA_negctrl_site1724]”, the “gcPBM binding intensity (ln)” value is reported as 6.81. For “CGCGCCCAGAAACACACACACACACCGATATATATA [CACACA_site5250]”, the “gcPBM binding intensity (ln)” value was 7.62. “AAAAAAAAAAAAAAAGTGCACAGTCGTTTTAAAAAA [GTGCAC_site9848]” was tested, and the “gcPBM binding intensity (ln)” value was 10.7. With “AAATATAATTAATGATGTACACTTATAGATATTGAT [XGTACX_site8435]” the “gcPBM binding intensity (ln)” value was 7.09. In the case of “TATATTTCTTCTATAACATGCAGATATATGAAAATA [TGCATGCA_site971]”, the “gcPBM binding intensity (ln)” value is reported as 7.11. For “TATATATAATTCATACATTTTAAATATATTTATTTA [CACACA_negctrl_site840]”, the “gcPBM binding intensity (ln)” value was 7.01. With “TTATAAATATAATTTTGTACATATATATATATATAC [XGTACX_site5064]” the “gcPBM binding intensity (ln)” value was 7.39. In the case of “ATTTATTTATACAAAGTGCAATATTTTGTTAAAGTC [GTGCAC_site9618]”, the “gcPBM binding intensity (ln)” value is reported as 7.89. In the case of “AATTTTTTTTTTTTTTTTTTTTATATATGTGTGTGT [XGTACX_negctrl_site129]”, the “gcPBM binding intensity (ln)” value is reported as 7.29. With ATATATATATATGTAGTGCATTTTATATATAATATT the “gcPBM binding intensity (ln)” value was 9.01. In the case of “ATAATTATATGATGAGTGCACAATAAAAATATCGTT [GTGCAC_site9920]”, the “gcPBM binding intensity (ln)” value is reported as 10.7. ATATATATTGTACTAGTGCATATATATACATATATT was tested, and the “gcPBM binding intensity (ln)” value was 8.43.

From the supplement of paper PMC11417369
